Measured values taken from PubChem BioAssay (EPA / NIEHS).
Records with an inconclusive call do not appear. Active and inactive are the calls of the source. The calls were made as follows, unless noted: active = hit-call score of the fitted dose curve at least 0.9, where 1 is the maximum; inconclusive = response in the unintended direction; inactive = score below 0.9.

What was measured:
[1] = ATG_TAL_CIS: Attagene CIS-FACTORIAL HepG2 Assay for human TAL Basal Promoter (AID 2282966; active = hit-call score of the fitted dose curve at least 0.9, where 1 is the maximum; inactive = score below 0.9;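 also: background control endpoint measuring basal TAL promoter reporter mRNA not a specific factor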); settings: HepG2 Attagene cis-factorial TAL promoter reporter; actives raise or lower the signal
Method in brief: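 Fluorescence of labelled reporter cDNA fragments, resolved by capillary electrophoresis, gave the readout. Human HepG2 liver cells carried transiently transfected cis-element reporter units and were treated for 24 hours; activity was fitted bidirectionally against DMSO.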

[2] = ATG_TGFb_CIS: Attagene CIS-FACTORIAL HepG2 Assay for human Transforming Growth Factor (TGF) (AID 2282967; active = hit-call score of the fitted dose curve at least 0.9, where 1 is the maximum; inactive = score below 0.9); settings: HepG2 Attagene CIS TGFb reporter, mRNA transcription; actives raise or lower the signal
Method in brief: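 Transient MRTU transfection of HepG2 (FuGene 6). Dose 24 h. TriZol RNA, oligo(dT) RT, PCR, 6-FAM primer extension, HpaI cut, CE. Bidirectional fit, DMSO = baseline.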

[3] = ATG_VDRE_CIS: Attagene CIS-FACTORIAL HepG2 Assay for human Vitamin D Receptor Element (VDRE) (AID 2282968; active = hit-call score of the fitted dose curve at least 0.9, where 1 is the maximum; inactive = score below 0.9); settings: HepG2 VDRE cis-reporter transcription, actives raise or lower the signal
Method in brief: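 RT-PCR/CE readout of reporter mRNA; HepG2, transient transfection, 24 h dosing; DMSO baseline; bidirectional analysis.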

[4] = target: Steroid hormone receptor ERR1 (Homo sapiens) (UniProt P11474); test: ATG_ERRa_TRANS: Attagene TRANS-FACTORIAL HepG2 Assay for human Estrogen-Related Receptor alpha (ERRa) (AID 2282971); settings: HepG2 Attagene TRANS reporter, ERRa transactivation
Method in brief: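 Reporter transcript induction was quantified by RT-PCR and capillary electrophoresis of FAM-labelled, HpaI-cut products after 24 h treatment of HepG2 cells carrying transiently transfected GAL4-UAS reporter units and an exogenous ERRa-Gal4 fusion; activity scored as increase over DMSO.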

[5] = ATG_GAL4_TRANS: Attagene TRANS-FACTORIAL HepG2 Assay for GAL4 (Internal Marker) (AID 2282976); settings: HepG2 Attagene TRANS GAL4 internal marker reporter
Method in brief: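 First, HepG2 cells were transfected with reporter units under GAL4-UAS control. Next, they were treated with chemical for 24 h. Finally, RNA was reverse-transcribed, PCR-amplified, FAM-labelled and resolved by capillary electrophoresis, with induction scored against DMSO.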

[6] = target: Estrogen-related receptor gamma (Homo sapiens) (UniProt P62508); test: ATG_ERRg_TRANS: Attagene TRANS-FACTORIAL HepG2 Assay for human Estrogen-Related Receptor gamma (ERRg) (AID 2282977); settings: HepG2 Attagene TRANS reporter, ERRg transactivation;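 also: hits increase reporter signal over DMSO so potencies reflect activators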
Method in brief: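 HepG2 cells transiently transfected with multiplexed GAL4-UAS reporter units driven by chimeric NR-Gal4 proteins; 24 h exposure. Reporter mRNA quantified by RT-PCR, fluorescent labelling, HpaI digestion and capillary electrophoresis; gain of signal vs DMSO.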

[7] = target: Oxysterols receptor LXR-alpha (Homo sapiens) (UniProt Q13133); test: ATG_LXRa_TRANS: Attagene TRANS-FACTORIAL HepG2 Assay for human Liver X Receptor alpha (LXRa) (AID 2282980); settings: HepG2 Attagene TRANS reporter, LXRa transactivation
Method in brief: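 Transfect HepG2 with GAL4-UAS multiplex reporter constructs (TRANS format, chimeric receptor-GAL4); treat 24 h; extract RNA, reverse-transcribe, PCR-amplify, FAM-label, HpaI-digest; resolve fragments by capillary electrophoresis. Upward response vs DMSO.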

[8] = target: Oxysterols receptor LXR-beta (Homo sapiens) (UniProt P55055); test: ATG_LXRb_TRANS: Attagene TRANS-FACTORIAL HepG2 Assay for human Liver X Receptor beta (LXRb) (AID 2282981); settings: HepG2 Attagene TRANS GAL4-LXRb reporter, mRNA
Method in brief: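 In this TRANS format, exogenous chimeric NR-Gal4 protein activity, not endogenous factors, drives reporter expression in transfected human HepG2 cells. Exposure lasted 24 h; reporter mRNA was read by fluorescent capillary electrophoresis.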

[9] = target: Hepatocyte nuclear factor 4-alpha (Homo sapiens) (UniProt P41235); test: ATG_HNF4a_TRANS: Attagene TRANS-FACTORIAL HepG2 Assay for human Hepatocyte Nuclear Factor 4 alpha (HNF4a) (AID 2282982); settings: HepG2 HNF4a transactivation reporter, mRNA readout
Method in brief: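 Cells used were human HepG2, transiently carrying GAL4-UAS reporter units read out against exogenous NR-GAL4 chimeras. Reporter transcript levels after 24 h dosing were quantified by fluorescent RT-PCR and capillary electrophoresis.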

[10] = ATG_M_06_TRANS: Attagene TRANS-FACTORIAL HepG2 Assay for M06 Transcription Factor (Internal Marker) (AID 2282983); settings: HepG2 Attagene TRANS M06 internal marker reporter
Method in brief: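 Transfect HepG2 with MRTUs → dose compounds 24 h → isolate RNA, oligo(dT) RT → PCR with reporter primers → 6-FAM primer extension → HpaI digest → CE fragment analysis. Positive direction vs DMSO.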

[11] = target: Transcriptional activator Myb (Homo sapiens) (UniProt P10242); test: ATG_Myb_CIS: Attagene CIS-FACTORIAL HepG2 Assay for human Myeloblastosis (Myb) Proto-Oncogene Transcription Factor (AID 2282986; active = hit-call score of the fitted dose curve at least 0.9, where 1 is the maximum; inactive = score below 0.9); settings: HepG2 Attagene CIS-FACTORIAL Myb reporter transcription; actives raise or lower the signal
Method in brief: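 Using HepG2 liver cells bearing transiently transfected cis-promoter reporter constructs, the assay measures induction or loss of reporter mRNA after 24 hours of dosing. Detection used fluorescently labeled RT-PCR products separated by capillary electrophoresis.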

[12] = target: Nuclear respiratory factor 1 (Homo sapiens) (UniProt Q16656); test: ATG_NRF1_CIS: Attagene CIS-FACTORIAL HepG2 Assay for human Nuclear Respiratory Factor 1 (NRF1) Orphan Gene (AID 2282987; active = hit-call score of the fitted dose curve at least 0.9, where 1 is the maximum; inactive = score below 0.9); settings: HepG2 NRF1 cis-element reporter, Attagene multiplex; actives raise or lower the signal
Method in brief: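 Reporter mRNA induction or loss in HepG2 cells after 24 h dosing; cis-regulated reporter constructs report endogenous transcription-factor activity. Quantified by RT-PCR/capillary electrophoresis fluorescence, DMSO-referenced.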

[13] = target: X-box-binding protein 1 (Homo sapiens) (UniProt P17861); test: ATG_Xbp1_CIS: Attagene CIS-FACTORIAL HepG2 Assay for human X-box Binding Protein 1 (XBP1) (AID 2282972; active = hit-call score of the fitted dose curve at least 0.9, where 1 is the maximum; inactive = score below 0.9); settings: HepG2 XBP1 cis-element reporter, Attagene multiplex; actives raise or lower the signal
Method in brief: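 HepG2 cells transiently transfected with multiple cis-element reporter units report endogenous TF activity; 24 h exposure, then reporter mRNA measured by RT-PCR, 6-FAM labelling, HpaI digestion and capillary electrophoresis. Bidirectional fitting versus DMSO.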

[14] = ATG_M_19_TRANS: Attagene TRANS-FACTORIAL HepG2 Assay for M19 Transcription Factor (Internal Marker) (AID 2282974); settings: HepG2 Attagene TRANS-FACTORIAL M19 internal marker reporter
Method in brief: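 Multiplexed TRANS format: HepG2 liver cells bearing transient GAL4-UAS reporter units, chemical treatment 24 h, reporter transcripts quantified by RT-PCR plus capillary electrophoresis. DMSO defines baseline.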

[15] = ATG_M_32_TRANS: Attagene TRANS-FACTORIAL HepG2 Assay for M32 Transcription Factor (Internal Marker) (AID 2282984); settings: HepG2 Attagene TRANS M32 internal marker reporter;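 also: transcript level of a background control reporter unit measured by RT-PCR and capillary electrophoresis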
Method in brief: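 Human hepatoma HepG2, transient MRTU transfection, 24 h treatment. RNA → RT-PCR → fluorescent primer extension → HpaI digest (2 h, 37 C) → CE. Positive-direction fit vs DMSO.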

[16] = target: Nuclear receptor subfamily 4 group A member 2 (Homo sapiens) (UniProt P43354); test: ATG_NURR1_TRANS: Attagene TRANS-FACTORIAL HepG2 Assay for human Nuclear Receptor Related Protein 1 (NURR1) (AID 2282985); settings: HepG2 Attagene TRANS reporter, mRNA readout
Method in brief: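 After 24 h chemical dosing, total RNA from transiently transfected HepG2 cells was reverse-transcribed and reporter cDNA PCR-amplified, FAM-labelled and analysed by capillary electrophoresis. Activity fitted in positive direction, DMSO as negative control.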

[17] = target: Estrogen receptor (Homo sapiens) (UniProt P03372); test: ATG_ERa_TRANS: Attagene TRANS-FACTORIAL HepG2 Assay for human Estrogen Receptor alpha (ERa) (AID 2282970); settings: HepG2 Attagene TRANS ERa GAL4 reporter, mRNA
Method in brief: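 Human liver HepG2, transient transfection of multiple GAL4-UAS reporter units; TRANS format (exogenous NR-Gal4 chimera). 24 h dosing. Readout: reporter mRNA, RT-PCR, 6-FAM primer extension, HpaI digest, capillary electrophoresis. Positive direction vs DMSO.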

[18] = target: Glucocorticoid receptor (Homo sapiens) (UniProt P04150); test: ATG_GR_TRANS: Attagene TRANS-FACTORIAL HepG2 Assay for human Glucocorticoid Receptor (GR) (AID 2282978); settings: HepG2 Attagene TRANS GR reporter, mRNA transcription;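 also: activators score as hits since higher reporter transcript over DMSO is fitted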
Method in brief: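 Transiently transfected HepG2 cells express chimeric NR-GAL4 proteins acting on GAL4-UAS reporter units. Compounds are applied for 24 h. mRNA induction over DMSO is measured by capillary electrophoresis.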

[19] = target: Bile acid receptor (Homo sapiens) (UniProt Q96RI1); test: ATG_FXR_TRANS: Attagene TRANS-FACTORIAL HepG2 Assay for Farnesoid X Receptor (FXR) (AID 2282979); settings: HepG2 Attagene TRANS FXR-GAL4 reporter transcription;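 also: hits raise reporter mRNA above DMSO so AC50 marks FXR activation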
Method in brief: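 Transient transfection of HepG2 with multiplexed GAL4-UAS reporter units; exogenous FXR-GAL4 chimera. Dose 24 h → TriZol RNA → oligo(dT) RT → PCR, 6-FAM primer extension, HpaI cut → CE. Gain vs DMSO.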

Measured: AC50

Sequence of Steroid hormone receptor ERR1 (Homo sapiens) (P11474 whole entry, looked up, the tested form may be a part): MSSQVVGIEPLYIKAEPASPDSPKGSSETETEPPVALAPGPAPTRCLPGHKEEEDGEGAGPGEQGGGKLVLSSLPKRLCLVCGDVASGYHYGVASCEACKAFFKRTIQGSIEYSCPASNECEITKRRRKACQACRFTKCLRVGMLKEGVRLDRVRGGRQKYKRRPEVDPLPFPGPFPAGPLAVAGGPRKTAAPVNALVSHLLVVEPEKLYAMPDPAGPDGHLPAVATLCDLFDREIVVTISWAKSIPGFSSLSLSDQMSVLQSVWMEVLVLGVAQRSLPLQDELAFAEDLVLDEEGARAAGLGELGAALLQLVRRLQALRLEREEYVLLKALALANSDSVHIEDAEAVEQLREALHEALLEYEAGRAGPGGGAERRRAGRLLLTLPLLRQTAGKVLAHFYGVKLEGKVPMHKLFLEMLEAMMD
Sequence of X-box-binding protein 1 (Homo sapiens) (P17861 whole entry, looked up): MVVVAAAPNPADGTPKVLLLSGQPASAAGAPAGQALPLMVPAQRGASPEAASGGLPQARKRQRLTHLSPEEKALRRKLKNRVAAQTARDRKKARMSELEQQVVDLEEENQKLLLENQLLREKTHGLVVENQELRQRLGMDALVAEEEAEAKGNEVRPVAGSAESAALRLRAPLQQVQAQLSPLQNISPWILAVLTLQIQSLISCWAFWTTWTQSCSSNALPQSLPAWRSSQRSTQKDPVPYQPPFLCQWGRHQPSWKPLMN
Sequence of Bile acid receptor (Homo sapiens) (Q96RI1 whole entry, looked up, the tested form may be a part): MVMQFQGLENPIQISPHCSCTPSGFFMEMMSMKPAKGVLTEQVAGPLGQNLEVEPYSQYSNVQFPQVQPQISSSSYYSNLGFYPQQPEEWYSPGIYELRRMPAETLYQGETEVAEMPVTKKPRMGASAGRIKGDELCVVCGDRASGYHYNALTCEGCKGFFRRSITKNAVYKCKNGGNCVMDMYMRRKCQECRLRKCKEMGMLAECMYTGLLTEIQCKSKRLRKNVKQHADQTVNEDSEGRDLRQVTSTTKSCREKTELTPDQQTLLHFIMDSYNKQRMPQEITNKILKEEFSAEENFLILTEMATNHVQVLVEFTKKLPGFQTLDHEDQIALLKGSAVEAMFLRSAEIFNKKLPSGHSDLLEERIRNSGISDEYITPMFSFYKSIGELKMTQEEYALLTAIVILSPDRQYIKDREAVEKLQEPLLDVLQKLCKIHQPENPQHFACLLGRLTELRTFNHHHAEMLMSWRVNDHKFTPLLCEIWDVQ
Sequence of Oxysterols receptor LXR-alpha (Homo sapiens) (Q13133 whole entry, looked up, the tested form may be a part): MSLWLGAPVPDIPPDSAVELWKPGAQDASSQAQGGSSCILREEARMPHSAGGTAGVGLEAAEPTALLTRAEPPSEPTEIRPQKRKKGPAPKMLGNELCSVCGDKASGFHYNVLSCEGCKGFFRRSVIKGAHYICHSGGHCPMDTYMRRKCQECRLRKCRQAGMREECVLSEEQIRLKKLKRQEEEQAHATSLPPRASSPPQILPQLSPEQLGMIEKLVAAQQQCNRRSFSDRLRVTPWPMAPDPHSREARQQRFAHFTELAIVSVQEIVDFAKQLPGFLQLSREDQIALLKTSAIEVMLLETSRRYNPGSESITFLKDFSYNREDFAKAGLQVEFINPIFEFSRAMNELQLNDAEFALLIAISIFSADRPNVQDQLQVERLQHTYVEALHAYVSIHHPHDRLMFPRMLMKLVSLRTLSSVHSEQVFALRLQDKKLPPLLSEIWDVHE
Sequence of Nuclear respiratory factor 1 (Homo sapiens) (Q16656 whole entry, looked up): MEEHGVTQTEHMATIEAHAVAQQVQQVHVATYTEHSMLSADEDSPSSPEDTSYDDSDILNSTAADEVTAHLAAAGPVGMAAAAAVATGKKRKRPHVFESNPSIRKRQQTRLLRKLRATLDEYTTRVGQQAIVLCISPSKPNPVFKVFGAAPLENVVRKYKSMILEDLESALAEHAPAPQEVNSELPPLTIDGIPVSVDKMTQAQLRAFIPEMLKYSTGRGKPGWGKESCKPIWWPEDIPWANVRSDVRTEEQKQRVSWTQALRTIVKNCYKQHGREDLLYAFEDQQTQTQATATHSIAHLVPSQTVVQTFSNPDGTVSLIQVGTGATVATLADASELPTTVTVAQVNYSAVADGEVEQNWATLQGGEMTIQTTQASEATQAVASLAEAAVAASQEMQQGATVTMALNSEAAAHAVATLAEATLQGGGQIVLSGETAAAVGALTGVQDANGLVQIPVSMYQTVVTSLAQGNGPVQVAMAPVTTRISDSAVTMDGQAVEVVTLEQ
Sequence of Estrogen-related receptor gamma (Homo sapiens) (P62508 whole entry, looked up, the tested form may be a part): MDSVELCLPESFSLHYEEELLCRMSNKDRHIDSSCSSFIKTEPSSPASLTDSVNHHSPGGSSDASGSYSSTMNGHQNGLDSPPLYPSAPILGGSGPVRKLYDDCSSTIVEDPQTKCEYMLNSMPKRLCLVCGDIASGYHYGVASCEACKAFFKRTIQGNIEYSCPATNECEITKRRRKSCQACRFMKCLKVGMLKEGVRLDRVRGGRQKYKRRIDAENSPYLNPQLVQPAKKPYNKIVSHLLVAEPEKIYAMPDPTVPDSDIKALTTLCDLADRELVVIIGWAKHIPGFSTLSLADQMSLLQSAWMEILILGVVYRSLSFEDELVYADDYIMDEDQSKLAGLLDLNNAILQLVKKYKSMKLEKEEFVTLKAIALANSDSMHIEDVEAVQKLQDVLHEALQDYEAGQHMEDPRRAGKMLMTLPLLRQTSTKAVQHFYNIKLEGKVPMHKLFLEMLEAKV
Sequence of Glucocorticoid receptor (Homo sapiens) (P04150 whole entry, looked up, the tested form may be a part): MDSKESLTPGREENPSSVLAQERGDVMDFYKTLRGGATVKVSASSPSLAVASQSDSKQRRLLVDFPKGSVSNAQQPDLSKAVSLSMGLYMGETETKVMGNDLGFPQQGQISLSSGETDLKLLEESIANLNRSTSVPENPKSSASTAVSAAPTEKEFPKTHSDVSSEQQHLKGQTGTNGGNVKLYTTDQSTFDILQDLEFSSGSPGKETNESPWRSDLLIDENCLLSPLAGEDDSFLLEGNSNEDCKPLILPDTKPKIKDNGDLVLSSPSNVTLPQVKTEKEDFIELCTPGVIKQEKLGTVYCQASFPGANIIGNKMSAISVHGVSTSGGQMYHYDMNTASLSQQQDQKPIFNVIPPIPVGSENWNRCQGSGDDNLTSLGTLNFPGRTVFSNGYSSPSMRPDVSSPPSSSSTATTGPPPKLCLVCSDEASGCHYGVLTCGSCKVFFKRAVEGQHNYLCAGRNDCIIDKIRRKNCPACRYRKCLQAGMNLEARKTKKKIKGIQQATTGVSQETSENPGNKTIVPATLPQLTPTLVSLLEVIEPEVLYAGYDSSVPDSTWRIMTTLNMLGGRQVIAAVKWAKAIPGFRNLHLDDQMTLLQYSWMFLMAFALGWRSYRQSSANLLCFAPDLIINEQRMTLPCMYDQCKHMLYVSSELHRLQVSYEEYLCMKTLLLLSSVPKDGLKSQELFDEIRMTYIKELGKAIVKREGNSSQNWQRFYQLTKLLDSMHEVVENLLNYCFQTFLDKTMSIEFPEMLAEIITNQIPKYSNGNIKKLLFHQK
Sequence of Transcriptional activator Myb (Homo sapiens) (P10242 whole entry, looked up): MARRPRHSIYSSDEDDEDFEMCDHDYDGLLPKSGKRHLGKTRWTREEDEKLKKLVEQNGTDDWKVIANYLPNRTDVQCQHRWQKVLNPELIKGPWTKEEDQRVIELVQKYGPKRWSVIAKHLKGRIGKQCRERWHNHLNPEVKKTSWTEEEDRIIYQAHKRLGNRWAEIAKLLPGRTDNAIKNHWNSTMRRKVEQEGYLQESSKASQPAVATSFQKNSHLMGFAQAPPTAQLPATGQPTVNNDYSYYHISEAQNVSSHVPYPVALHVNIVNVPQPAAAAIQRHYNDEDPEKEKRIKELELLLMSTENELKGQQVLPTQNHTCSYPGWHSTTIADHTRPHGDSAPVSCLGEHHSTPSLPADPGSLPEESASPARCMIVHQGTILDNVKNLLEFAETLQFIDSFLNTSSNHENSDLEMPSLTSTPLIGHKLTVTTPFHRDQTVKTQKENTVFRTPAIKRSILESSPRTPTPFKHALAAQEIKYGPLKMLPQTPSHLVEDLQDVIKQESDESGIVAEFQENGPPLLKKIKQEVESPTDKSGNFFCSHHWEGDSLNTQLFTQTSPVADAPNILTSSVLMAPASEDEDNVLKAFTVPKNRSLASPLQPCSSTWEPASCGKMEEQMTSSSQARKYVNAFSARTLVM
Sequence of Oxysterols receptor LXR-beta (Homo sapiens) (P55055 whole entry, looked up, the tested form may be a part): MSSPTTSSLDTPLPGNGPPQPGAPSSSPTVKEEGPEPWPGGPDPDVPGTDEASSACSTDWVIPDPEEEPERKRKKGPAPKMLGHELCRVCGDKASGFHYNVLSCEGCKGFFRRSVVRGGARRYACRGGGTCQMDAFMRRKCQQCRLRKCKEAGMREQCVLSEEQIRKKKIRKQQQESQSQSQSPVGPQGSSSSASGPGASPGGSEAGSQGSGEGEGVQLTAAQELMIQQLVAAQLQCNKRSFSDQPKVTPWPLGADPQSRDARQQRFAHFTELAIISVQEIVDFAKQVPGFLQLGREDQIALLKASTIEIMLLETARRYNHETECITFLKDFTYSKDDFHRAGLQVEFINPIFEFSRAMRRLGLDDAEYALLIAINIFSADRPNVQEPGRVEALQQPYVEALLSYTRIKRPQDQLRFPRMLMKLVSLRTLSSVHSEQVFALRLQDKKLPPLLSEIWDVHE
Sequence of Hepatocyte nuclear factor 4-alpha (Homo sapiens) (P41235 whole entry, looked up, the tested form may be a part): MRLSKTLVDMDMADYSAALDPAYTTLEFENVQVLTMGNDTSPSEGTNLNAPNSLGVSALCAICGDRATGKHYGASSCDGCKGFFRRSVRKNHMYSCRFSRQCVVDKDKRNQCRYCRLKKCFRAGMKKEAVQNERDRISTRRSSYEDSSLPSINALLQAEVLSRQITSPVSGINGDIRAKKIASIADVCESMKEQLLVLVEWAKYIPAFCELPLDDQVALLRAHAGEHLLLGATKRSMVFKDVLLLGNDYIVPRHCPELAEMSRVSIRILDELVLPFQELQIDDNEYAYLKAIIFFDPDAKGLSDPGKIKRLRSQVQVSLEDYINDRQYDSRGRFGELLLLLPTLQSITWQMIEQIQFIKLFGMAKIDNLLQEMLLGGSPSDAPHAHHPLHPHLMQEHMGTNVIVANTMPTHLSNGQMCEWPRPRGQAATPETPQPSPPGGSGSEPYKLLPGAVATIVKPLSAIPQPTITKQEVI

CCCCCCCCC=O
not listed: [13] | [14] | [15] | [16] | [17] | [18] | [19]
inactive: all other assays above

OC1C(O)C(O)C(O)C(O)C1O (stereo not drawn)
not listed: [4] | [6] | [7] | [17] | [18] | [19]
inactive: all other assays above

O=Cc1ccc(Cl)c([N+](=O)[O-])c1
active: [3] 100 µM | [13] 149 µM | [11] 144 µM | [12] 170 µM
not listed: [4] | [5] | [6] | [14] | [18] | [19]
inactive: all other assays above

O=C(O)CN(CCN(CC(=O)O)CC(=O)O)CCN(CC(=O)O)CC(=O)O
not listed: [7] | [17] | [18] | [19]
inactive: all other assays above

CCN(CC)CCOC(=O)c1ccc(N)cc1
not listed: [8] | [9] | [10] | [16] | [17] | [18] | [19]
inactive: all other assays above

CC(C)(C#N)c1cc(Cn2cncn2)cc(C(C)(C)C#N)c1
not listed: [6] | [14] | [16] | [17]
inactive: all other assays above

CC(C#N)(CCC(=O)O)N=NC(C)(C#N)CCC(=O)O (stereo not drawn)
not listed: [5] | [9] | [14] | [16] | [17]
inactive: all other assays above

O=CCCc1ccccc1
inactive: [1] | [2] | [3] | [4] | [13] | [14] | [18] | [10] | [15] | [11]

O=C1C(c2[nH]c3ccc(S(=O)(=O)O)cc3c2O)=Nc2ccc(S(=O)(=O)O)cc21
not listed: [6] | [7] | [9] | [14] | [17] | [18] | [19]
inactive: all other assays above

C=CC(C)(C)O
not listed: [4] | [6] | [7] | [8] | [16] | [17] | [18]
inactive: all other assays above
